Each structure is given as a SMILES string. This is part of a sample that, as a whole, favours compounds with a hit. Of some 79,000 tested, about 15% had one in any assay. Calls of active or inactive are those of the source. No stated cut-off is given here; in the data, active means growth inhibition above about 70%; inactive means the rest.

The nature of the first test: NCI Yeast Anticancer Drug Screen. Data for the bub3 strain (AID 167). The note with it: S. cerevisiae bub3 mutant strain, at 50.0 µM, active compounds read high. An outline of the steps: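 In this screen, a yeast mutant lacking normal mitotic checkpoint function is challenged with compound. Relative growth versus vehicle gives the inhibition value.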
For the molecule `CCCC(=O)Nc1ccc(OC)cc1`, the growth inhibition is -1.85% (inactive).
Same read-out and setting: for `CCCCOCCOC(=O)Nc1cccc(Cl)c1` the value was -0.3% (inactive).
Same read-out and setting: for `CCCCCc1[nH]c(=O)[nH]c(=O)c1S(=O)(=O)N1CCCCC1` the value was 25.9% (inactive).
Same read-out and setting: to `CC(=O)OCCC12CCC(CC1Cl)C2(C)C` (stereo not given) belongs -3.05% (inactive); to `CCCCCCCCCC/C=C/C=O`, 43.6% (inactive); to `Nc1ccncn1`, -4.35% (inactive).
On to `CCN(CC)CCCC(C)n1c(-c2ccc(OC)cc2)nc2cc(Cl)ccc21` (stereo not given), for which the growth inhibition is 6.55% (inactive).
On the same count and under the same terms, for `COC(=O)/C=C1\SC(OC)(N(C)c2ccccc2)N(C)C1=O` (stereo not given) the value was -0.8% (inactive); for `O=C(O)COCC(=O)N(CCOCCN(Cc1ccccc1)C(=O)COCC(=O)O)Cc1ccccc1`, 0.7% (inactive).
The same measure, in the same setting: for `C=CCOC(=O)c1cccc(C(=O)OCC=C)c1` the value was 34.5% (inactive); for `CC(=O)Nc1ccc(S(=O)(=O)CCS(=O)(=O)c2ccc(NC(C)=O)cc2)cc1`, 3.65% (inactive).
Still for that read-out and setting: to `CCN(CC)CCNCc1ccc(Cl)cc1` belongs -8.7% (inactive); to `COc1ccc(/C=C/C(CC(NO)c2ccc(OC)cc2)=N\O)cc1` (stereo not given), -8.7% (inactive); to `O=C1OC([C@H](O)c2cccnc2)c2ccccc21` (stereo not given in full), -26.1% (inactive).
Consider `CCCOC(=O)CNC(=O)OC(C)(C)C`, for which the growth inhibition was -4.95% (inactive).
Still for that read-out and setting: for `Cc1cc(N(CCC#N)CCC#N)ccc1C=Nc1ccc(C(=O)NN2C(=O)/C(=C/c3ccc(N(CCC#N)CCC#N)cc3)N=C2c2cc([N+](=O)[O-])ccc2Cl)cc1` the value was 4.7% (inactive); for `COc1cc(C(C)S(=O)(=O)c2ccc(C)cc2)ccc1O` (stereo not given), 3.2% (inactive); for `CC(=O)OC1CCC2(C)C(CCC3C2CC(OC(C)=O)C2(C)C(C(C)CCC(c4ccccc4)c4ccccc4)CCC32)C1` (stereo not given), 0.15% (inactive).
On the same count and under the same terms, to `CC(=O)NNc1nc(C)c(C(/C=C/c2ccc(Cl)cc2)=N\NS(=O)(=O)c2ccc(C)cc2)s1` belongs 23.6% (inactive).
Same read-out and setting: to `Nc1ccccc1N1C(=O)C(Cl)=C(Cl)C1=O` belongs 3% (inactive); to `CCCCOC(=O)NC(C)=O`, -1.55% (inactive); to `CC(=O)SC1CC(=O)OC1=O` (stereo not given), 0.2% (inactive).
Take `O=C1C(Cc2ccccc2)CCCC1Cc1ccccc1` (stereo not given): the growth inhibition was -6.4% (inactive).
With `COC(=O)c1ccc(C)[nH]1`, the growth inhibition is 6.4% (inactive).
`COC(=O)NC1(NC(=O)OC)NC(=O)c2cc(OC)c(OC)cc2N1`: the growth inhibition is 6.55% (inactive).
Still for that read-out and setting: to `O/N=C1\CC2(N3CCOCC3)CCC1(Cc1ccccc1)CC2` belongs 38.8% (inactive).
With `O=C(O)CC/C(=N\Nc1ccc([N+](=O)[O-])cc1[N+](=O)[O-])c1ccccc1`, the growth inhibition is 16.2% (inactive).
As for `Nc1ccc(S(=O)(=O)NC(=O)NCc2ccccc2)cc1`, the growth inhibition is -10.6% (inactive).
On to `C[C@]12CCC(=O)C(O)=C1CCC2=O`, for which the growth inhibition was 3.8% (inactive).
Same read-out and setting: for `Nc1ccc2[nH]c(=O)c(=O)[nH]c2c1` the value was 1.1% (inactive).
Still for that read-out and setting: to `O=C(CCC1CCCCC1)OCC1CCCO1` (stereo not given) belongs 24.6% (inactive).
Same read-out and setting: for `CCN(CC)N1C(=O)[N+](CC)(CC)N=C1[O-]` the value was -5.35% (inactive).
As for `CC(c1ccc(N)cc1)n1cnc2c(Cl)ncnc21` (stereo not given), the growth inhibition is 8.85% (inactive).
`COC(=O)Oc1ccccc1C(=O)O`: the growth inhibition is -24.6% (inactive).
`COc1nc(NCCO)nc(OC)n1`: the growth inhibition is 4.65% (inactive).
The same measure, in the same setting: for `NC(=O)COc1ncc(Cl)cc1Cl` the value was 4.4% (inactive); for `O=C1CC=NC(=S)N1`, -2.7% (inactive).
Still for that read-out and setting: to `CCCC(=O)OC(C)CC(C)C` (stereo not given) belongs 2.2% (inactive); to `CC(CO)CCC(=O)C(C)C1CC2(C)CCC3C(CCC4CC(O)CCC43C)C2C12SCCS2` (stereo not given), 36.6% (inactive); to `O=C(Nc1cccc(Cl)c1)Sc1c(Cl)c(Cl)c(Cl)c(Cl)c1Cl`, 7.3% (inactive).

A short description of a further test: NCI Yeast Anticancer Drug Screen. Data for the mlh1 rad18 strain (AID 175). Particulars: S. cerevisiae mlh1 rad18 strain growth inhibition; at 50.0 µM; active compounds read high. An outline of the steps: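 Steps: expose repair-defective yeast to compound; measure growth; express inhibition against vehicle-treated controls.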
With `CCCC(=O)Nc1ccc(OC)cc1`, the growth inhibition is 1.9% (inactive).
Still for that read-out and setting: for `CCCCOCCOC(=O)Nc1cccc(Cl)c1` the value was 2.15% (inactive); for `CCCCCc1[nH]c(=O)[nH]c(=O)c1S(=O)(=O)N1CCCCC1`, 18.2% (inactive).
Still for that read-out and setting: for `CC(=O)OCCC12CCC(CC1Cl)C2(C)C` (stereo not given) the value was -3.55% (inactive).
Same read-out and setting: to `CCCCCCCCCC/C=C/C=O` belongs 8.9% (inactive).
As for `Nc1ccncn1`, the growth inhibition is -13.8% (inactive).
Turning to `CCN(CC)CCCC(C)n1c(-c2ccc(OC)cc2)nc2cc(Cl)ccc21` (stereo not given), the growth inhibition is 4.6% (inactive).
Still for that read-out and setting: for `COC(=O)/C=C1\SC(OC)(N(C)c2ccccc2)N(C)C1=O` (stereo not given) the value was 19.1% (inactive); for `O=C(O)COCC(=O)N(CCOCCN(Cc1ccccc1)C(=O)COCC(=O)O)Cc1ccccc1`, 4.1% (inactive); for `C=CCOC(=O)c1cccc(C(=O)OCC=C)c1`, 33.8% (inactive).
On the same count and under the same terms, for `CC(=O)Nc1ccc(S(=O)(=O)CCS(=O)(=O)c2ccc(NC(C)=O)cc2)cc1` the value was -9.45% (inactive); for `CCN(CC)CCNCc1ccc(Cl)cc1`, -16.1% (inactive).
On the same count and under the same terms, to `COc1ccc(/C=C/C(CC(NO)c2ccc(OC)cc2)=N\O)cc1` (stereo not given) belongs 3.8% (inactive); to `O=C1OC([C@H](O)c2cccnc2)c2ccccc21` (stereo not given in full), -21.6% (inactive).
For the molecule `CCCOC(=O)CNC(=O)OC(C)(C)C`, the growth inhibition was -4.35% (inactive).
Still for that read-out and setting: for `Cc1cc(N(CCC#N)CCC#N)ccc1C=Nc1ccc(C(=O)NN2C(=O)/C(=C/c3ccc(N(CCC#N)CCC#N)cc3)N=C2c2cc([N+](=O)[O-])ccc2Cl)cc1` the value was 7.8% (inactive); for `COc1cc(C(C)S(=O)(=O)c2ccc(C)cc2)ccc1O` (stereo not given), 9.45% (inactive); for `CC(=O)OC1CCC2(C)C(CCC3C2CC(OC(C)=O)C2(C)C(C(C)CCC(c4ccccc4)c4ccccc4)CCC32)C1` (stereo not given), -1.55% (inactive).
With `CC(=O)NNc1nc(C)c(C(/C=C/c2ccc(Cl)cc2)=N\NS(=O)(=O)c2ccc(C)cc2)s1`, the growth inhibition was 9.45% (inactive).
Regarding `Nc1ccccc1N1C(=O)C(Cl)=C(Cl)C1=O`, the growth inhibition was 44% (inactive).
Regarding `CCCCOC(=O)NC(C)=O`, the growth inhibition is -16.1% (inactive).
Take `CC(=O)SC1CC(=O)OC1=O` (stereo not given): the growth inhibition was 7.85% (inactive).
The same measure, in the same setting: to `O=C1C(Cc2ccccc2)CCCC1Cc1ccccc1` (stereo not given) belongs 3.35% (inactive); to `COC(=O)c1ccc(C)[nH]1`, -1.8% (inactive).
On to `COC(=O)NC1(NC(=O)OC)NC(=O)c2cc(OC)c(OC)cc2N1`, for which the growth inhibition was 5.75% (inactive).
In the case of `O/N=C1\CC2(N3CCOCC3)CCC1(Cc1ccccc1)CC2`, the growth inhibition is 49.4% (inactive).
As to `O=C(O)CC/C(=N\Nc1ccc([N+](=O)[O-])cc1[N+](=O)[O-])c1ccccc1`, the growth inhibition is 30.3% (inactive).
The same measure, in the same setting: for `Nc1ccc(S(=O)(=O)NC(=O)NCc2ccccc2)cc1` the value was -9.55% (inactive); for `C[C@]12CCC(=O)C(O)=C1CCC2=O`, 4.5% (inactive).
Regarding `Nc1ccc2[nH]c(=O)c(=O)[nH]c2c1`, the growth inhibition is 14.8% (inactive).
Still for that read-out and setting: to `O=C(CCC1CCCCC1)OCC1CCCO1` (stereo not given) belongs 48.1% (inactive); to `CCN(CC)N1C(=O)[N+](CC)(CC)N=C1[O-]`, 2.05% (inactive).
Still for that read-out and setting: for `CC(c1ccc(N)cc1)n1cnc2c(Cl)ncnc21` (stereo not given) the value was 7.85% (inactive).
Consider `COC(=O)Oc1ccccc1C(=O)O`, for which the growth inhibition is -5.55% (inactive).
Same read-out and setting: for `COc1nc(NCCO)nc(OC)n1` the value was -4.85% (inactive); for `NC(=O)COc1ncc(Cl)cc1Cl`, 3.35% (inactive).
On the same count and under the same terms, for `O=C1CC=NC(=S)N1` the value was 28.4% (inactive); for `CCCC(=O)OC(C)CC(C)C` (stereo not given), 1.95% (inactive); for `CC(CO)CCC(=O)C(C)C1CC2(C)CCC3C(CCC4CC(O)CCC43C)C2C12SCCS2` (stereo not given), -0.25% (inactive).
The same measure, in the same setting: for `O=C(Nc1cccc(Cl)c1)Sc1c(Cl)c(Cl)c(Cl)c(Cl)c1Cl` the value was 34.8% (inactive).

(Values after PubChem BioAssay (NCI).)
